From the supplement of paper PMC12350171
Where a name gives a salt, the structure may show the parent alone. Values without a mark were called inactive.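 How the source made its calls: active = AUC significantly below DMSO controls by Student t-fit with adjusted P under 0.01; inactive = not significantly reduced.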

test system: Haemophilus parainfluenzae; assay: growth AUC normalised to DMSO control (fraction of control); higher = less growth inhibition, active = hit call of the paper; conditions: 20 µM
How it was run: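 After two anaerobic passages, pathogens were added at a starting OD578 of 0.01 to pre-reduced mGAM plates holding compound at 20 μM with 1% DMSO; hemin and NAD were supplemented for Haemophilus parainfluenzae. Sealed with breathable membranes, plates were read at OD578 hourly for 24 h, in three biological replicates. The trapezoidal rule, applied up to the exponential-to-stationary transition, gave the growth-curve AUC, which was normalised to DMSO controls on the same plate.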

Row | SMILES | growth AUC normalised to DMSO control
1 | Clc1cccc(Cl)c1NC1=NCCN1 [Clonidine hydrochloride] | 0.978
2 | N=c1nc(N2CCCCC2)cc(N)n1O [Minoxidil] | 1.03
3 | C#CCN(C)CCCOc1ccc(Cl)cc1Cl [Clorgyline hydrochloride] | 0.943
4 | Nc1nc2ccc(OC(F)(F)F)cc2s1 [Riluzole hydrochloride] | 1.01
5 | c1coc(CNc2ncnc3[nH]cnc23)c1 [Kinetin] | 1.01
6 | CN1CCN(C(c2ccccc2)c2ccc(Cl)cc2)CC1 (centres undefined) [Chlorcyclizine hydrochloride] | 0.982
7 | Cn1c(=O)c2c(ncn2CC2OCCO2)n(C)c1=O [Doxofylline] | 1.02
8 | Cc1ccc(N(CC2=NCCN2)c2cccc(O)c2)cc1 [Phentolamine hydrochloride] | 1.05
9 | O=C(O)c1cc(/N=N/c2ccc(S(=O)(=O)Nc3ccccn3)cc2)ccc1O [Sulfasalazine] | 1.04
10 | CC(COc1ccccc1)NC(C)C(O)c1ccc(O)cc1 (centres undefined) [Isoxsuprine hydrochloride] | 0.939
11 | COc1ccc2cc([C@H](C)C(=O)O)ccc2c1 [(S)-Naproxen] | 1
12 | CCCOc1ccccc1-c1nc2[nH]nnc2c(=O)[nH]1 [Zaprinast] | 1.01
13 | CC(C)C(=O)c1c(C(C)C)nn2ccccc12 [Ibudilast] | 0.811
14 | Nc1nc(N)nc(-c2cc(Cl)ccc2Cl)n1 [Irsogladine maleate] | 1.01
15 | Oc1c(Cl)cc(Cl)c(Cl)c1Cc1c(O)c(Cl)cc(Cl)c1Cl [Hexachlorophene] | 0.0305 (active)
16 | OC(CCCN1CCCCC1)(c1ccccc1)c1ccccc1 [Diphenidol hydrochloride] | 1
17 | CC(=O)O[C@]1(C(C)=O)CC[C@H]2[C@@H]3C=C(C)C4=CC(=O)CC[C@@H]4[C@H]3CC[C@@]21C [Nomegestrol acetate] | 0.976
18 | N[C@H]1CONC1=O [(S,-) Cycloserine] | 0.989
19 | CC(C)(C(=O)O)c1ccc(C(O)CCCN2CCC(C(O)(c3ccccc3)c3ccccc3)CC2)cc1 (centres undefined) [Fexofenadine hydrochloride] | 1.01
20 | NCCc1cc[nH]n1 [Betazole hydrochloride] | 1

Row | SMILES | growth AUC normalised to DMSO control
21 | CCN(CC)CCOc1ccc(C(=C(Cl)c2ccccc2)c2ccccc2)cc1 [(Z,E) Clomiphene citrate] | 1.02
22 | C[C@]12C[C@H](O)[C@H]3[C@@H](CCC4=CC(=O)CC[C@@]43C)[C@@H]1CC[C@@H]2C(=O)CO [Corticosterone] | 0.962
23 | CCC1(c2ccccc2)C(=O)NCNC1=O [Primidone] | 0.953
24 | Clc1ccccc1C(c1ccccc1)(c1ccccc1)n1ccnc1 [Clotrimazole] | 0.968
25 | NCCNCCNCCNCCN [Tetraethylenepentamine pentahydrochloride] | 0.971
26 | CCN1CCC[C@H]1CNC(=O)c1c(O)c(Cl)cc(Cl)c1OC [Raclopride] | 0.944
27 | CC(C)(C)NCC(O)c1cc(O)cc(O)c1 (centres undefined) [Terbutaline hemisulfate] | 1.06
28 | NC(=O)N1c2ccccc2C=Cc2ccccc21 [Carbamazepine] | 0.989
29 | COc1cc(-c2ccc(=O)[nH]n2)ccc1OC(F)F [Zardaverine] | 1.02
30 | CCc1c(C)[nH]c2c1C(=O)C(CN1CCOCC1)CC2 (centres undefined) [Molindone hydrochloride] | 1.01
31 | CCN(CCCCOC(=O)c1ccc(OC)c(OC)c1)C(C)Cc1ccc(OC)cc1 (centres undefined) [Mebeverine hydrochloride] | 1.03
32 | COc1ccc(C2CNC(=O)C2)cc1OC1CCCC1 (centres undefined) [Rolipram] | 0.952
33 | COc1ccc2c(c1)c(CC(=O)O)c(C)n2C(=O)c1ccc(Cl)cc1 [Indomethacin] | 0.975
34 | CC1CCc2cc(F)cc3c(=O)c(C(=O)O)cn1c23 (centres undefined) [Flumequine] | 0.066 (active)
35 | COc1cc(Cc2cnc(N)nc2N)cc(OC)c1OC [Trimethoprim] | 0.0255 (active)
36 | CCOC(=O)[C@@](C)(N)Cc1ccc(O)c(O)c1 [Methyldopate hydrochloride] | 0.995
37 | Nc1ccc(S(=O)(=O)c2ccc(N)cc2)cc1 [Dapsone] | 1
38 | CC1(C)O[C@@H]2C[C@H]3[C@@H]4C[C@H](F)C5=CC(=O)CC[C@]5(C)[C@H]4[C@@H](O)C[C@]3(C)[C@]2(C(=O)CO)O1 [Flurandrenolide] | 1.03
39 | O=C(Nc1ccc([N+](=O)[O-])cc1Cl)c1cc(Cl)ccc1O [Niclosamide] | 0.046 (active)
